In PubChem BioAssay (NCATS):
“And” between values parts separate entries of the source, which are not always exact repeats. Equal values may be shown once. Records with an inconclusive call do not appear. The source made the active and inactive calls. The call rests on the fitted dose curve.

molecular target: Bile acid receptor (Homo sapiens) (UniProt Q96RI1); test: qHTS assay for small molecule agonists of farnesoid X receptor signaling (AID 588527); conditions: HEK293T FXR-UAS-bla, beta-lactamase ratio, 16 h; active compounds read high;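 further: series mostly up to about 77 µM; 0% = vehicle basal and 100% = reference agonist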
Sequence (Q96RI1 whole entry, looked up): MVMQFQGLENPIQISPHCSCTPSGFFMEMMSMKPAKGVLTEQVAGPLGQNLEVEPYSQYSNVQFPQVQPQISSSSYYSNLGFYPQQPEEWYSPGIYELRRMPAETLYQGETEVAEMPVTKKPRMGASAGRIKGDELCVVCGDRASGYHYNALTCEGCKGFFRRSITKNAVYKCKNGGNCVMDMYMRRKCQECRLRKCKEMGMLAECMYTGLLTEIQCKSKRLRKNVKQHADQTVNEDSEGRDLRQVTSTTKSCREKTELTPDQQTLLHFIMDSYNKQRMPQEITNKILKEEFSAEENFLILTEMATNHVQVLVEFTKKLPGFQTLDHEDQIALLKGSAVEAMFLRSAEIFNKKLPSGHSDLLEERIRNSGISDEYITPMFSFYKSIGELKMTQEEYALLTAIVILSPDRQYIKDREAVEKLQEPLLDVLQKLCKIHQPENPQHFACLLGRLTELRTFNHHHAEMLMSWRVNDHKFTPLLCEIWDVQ
Excerpt: NIH Chemical Genomics Center [NCGC] U.S. Environmental Protection Agency [EPA] National Institutes of Environmental Health Sciences [NIEHS] National Toxicology Program [NTP] NCGC Assay Overview The farnesoid-X-receptor (FXR), a nuclear hormone receptor is highly expressed in liver, intestine, kidney and adrenal cortex. Natural ligands of FXR are the bile acids (Cholic acid, Chenodeoxy cholic acid etc). It is an important regulator of diverse metabolic pathways, including the bile acid homeostasis, lipid and glucose metabolisms. FXR regulates the expression of target genes by binding either as a monomer or as a heterodimer with RXR (retinoid X receptor). As FXR regulates a large number of target genes involved in bile acid, lipoprotein and glucose metabolisms, it is a potential pharmacological target for bile acid and lipid disorders. Thus screening environmental chemicals on FXR signaling can be used for the studies focused on metabolic syndrome, hepatic and intestinal toxicity etc.
NCGC Assay Protocol Summary Using a beta-lactamase reporter-gene under control of Farnesoid X receptor (FXR) response element, a cell-based assay [GeneBLAzer FXR-UAS-bla assay developed by Invitrogen] was used to measure FXR ligands signaling. GeneBLAzer FXR-UAS-bla HEK293T cells were used with assay medium containing 10% dialyzed FBS. The assay was performed in clear bottom black Greiner 1536-well plates. Chenodeoxycholic acid and Guggulsterone were used in the screen as agonist and antagonist positive controls respectively. Library compounds were measured for their ability to stimulate the reporter gene activity. Compounds were screened in a titration series in 1536-well format. […] Data was normalized relative to Chenodeoxycholic acid control (100 uM, 100%), and DMSO only wells (basal, 0%). Concentration-response titration points for each compound were fitted to the Hill equation yielding concentrations of half-maximal stimulation (EC50) and maximal response (efficacy) values. qHTS protocol for FXR beta-lactamase assay in agonist mode [Step] [Parameter] [Value] [Description] 1. Reagent; 6 uL; 5000 cells/well 2. Incubation; 37 C for 5-7 hrs 3. Compounds; 23 nL; 0.59 nM to 92 uM 4. Controls (Chenodeoxycholic acid); 23 nL, - One column with dose response, start 200 uM, 1:2 dilutions in duplicates - Final concentrations of 100 uM and 60 uM in two columns 5. Incubation; 37 C for 16 hrs 6. Detection reagent; 1 uL of CCF4-dye 7. Incubation; RT for 2 hrs 8. Detection; Fluorescence; Envision plate reader

SMILES	activation
CC1=C2[C@H](/C=C(\C)C(=O)O)CC[C@@H](C)[C@H]2CC1	-3.32% (inactive)
CC1=CCC(C(C)(C)O)CC1 (stereo not given)	-1.09% (inactive)
C=CC(=C)C	-1.71% (inactive)
CNC(=O)O/N=C/C(C)(C)SC	1.35% (inactive) and 5.69% (inactive) and 1.03% (inactive)
O=C=NC1CCCCC1	-4.4% (inactive) and -2.88% (inactive)
C#CCOS(=O)OC1CCCCC1Oc1ccc(C(C)(C)C)cc1 (stereo not given)	6.98% (inactive)
Clc1cc(Cl)c(-c2cc(Cl)c(Cl)cc2Cl)cc1Cl	4.83% (inactive)
S=C=Nc1cccc2ccccc12	-1.78% (inactive)
C=C(C)C(=O)OCC1CO1 (stereo not given)	-3.45% (inactive)
C=CCc1ccc(OC)c(OC)c1	0.141% (inactive)
C=C(C)C#N	0.805% (inactive) and -0.908% (inactive)
CCCOC(=O)c1ccccc1C(=O)OCCC	-0.825% (inactive) and -0.41% (inactive)
CN(CCOc1ccc(C[C@H](Nc2ccccc2C(=O)c2ccccc2)C(=O)O)cc1)c1ccccn1	-7.09% (inactive)
C[C@H](CCC(=O)O)[C@H]1CC[C@H]2[C@@H]3[C@H](O)C[C@@H]4C[C@H](O)CC[C@]4(C)[C@H]3C[C@H](O)[C@]12C	1.14% (inactive)
OCC(Br)CBr (stereo not given)	0.562% (inactive)
CC(COc1ccc(Oc2ccccc2)cc1)Oc1ccccn1 (stereo not given)	0.631% (inactive) and 1.01% (inactive)
Cc1cccc([N+](=O)[O-])c1	-1.63% (inactive) and -0.0408% (inactive)
CCCC(=O)Cl	0.327% (inactive)
O=C(Cl)/C=C/C(=O)Cl	1.15% (inactive)
O=NN(c1ccccc1)c1ccccc1	-0.746% (inactive) and 1.47% (inactive)

SMILES	activation
COc1nc(NC(C)C)nc(NC(C)C)n1	0.515% (inactive)
ClC(Cl)=C(c1ccc(Cl)cc1)c1ccc(Cl)cc1	-9.46% (inactive)
ClC(Cl)(Cl)c1ccccc1	-1.47% (inactive) and 0.945% (inactive)
C=CC(=O)OCC	-1.2% (inactive)
Clc1ccc2ccccc2c1	-2.62% (inactive)
CC(O)CCl (stereo not given)	-2.4% (inactive) and 3.49% (inactive)
CC(C)OC(=O)Nc1cccc(Cl)c1	2.06% (inactive)
CC(C)(OO)c1ccccc1	-0.414% (inactive) and -0.341% (inactive)
Brc1ccc(Oc2cc(Br)c(Br)cc2Br)c(Br)c1	0.173% (inactive) and 5.65% (inactive)
CCOc1ccc(N)cc1	-2.12% (inactive)
Cc1ccc([N+](=O)[O-])cc1C	-0.387% (inactive) and 0.526% (inactive)
Cc1cccc(C#N)c1	-2.16% (inactive)
COP(N)(=O)SC (stereo not given)	2.48% (inactive)
c1ccc2c(c1)CCCC2	-2.64% (inactive)
ClC(Cl)=C(Cl)Cl	0.975% (inactive) and -2.66% (inactive)
Cc1ccc2ccccc2c1	-0.561% (inactive)
CC(Cl)Cl	-0.0258% (inactive)
NC(=S)Nc1ccccc1	-3.05% (inactive) and -3.49% (inactive)
O=C(Cl)C(Cl)(Cl)Cl	-1.96% (inactive)
O=S(=O)(O)c1ccccc1	0.473% (inactive)
